These sequences were tested against NTRK3 (assay: pooled miR-30 sensor sort-seq; sequence = guide strand). Conditions: shRNA.
Further: reference of the scale not given here.

Sequence	sensor-assay potency score (higher = more potent)
TTGATCTCAGTCTTGCTGCAGA	0.132
TAGAACTTGACAATGTGCTCAT	0.762
TAGACAGTGAGGGCAACACTGG	-1.18
TTCATTCCAAATTTGGACCGTC	0.838
TTAATGTGCTGCACATACGTGT	0.37
TCTCTGTAGTGAACTTCCGGTA	-0.729
TTGTGGGTCACAGTGATAGGAG	-0.852
TTCACTAGCAGATTCGCTCCAA	0.574
TAGACATCTCTGGACATGCCGA	-0.718
TTGACAGGTTTATATAACGCAA	-0.787

Each sequence was assayed against NUDT12 in the same assay as above. Conditions: shRNA.

Sequence	sensor-assay potency score (higher = more potent)
TATTATTACATTCATTTCCAGT	-0.883
TTTTGCTTTCTCTAGAATCTTA	0.0347
TATATCTGTGTAGTTCAGCTGA	0.275
TAATAGTATGCTTTTCTCCTTC	0.381
TATATTGACAACTTAAAGGTAA	-0.0673
TTAATTTCTGTAGACACTGCTA	0.0613
TTTCTCTAGAATCTTACTGATT	-0.991
TTAAATATGTAAATCTGCCTGG	0.199
TTAACTTGGCAATATCTCCTTC	0.732
TTTAACATTATGAAAACCTGGA	0.224
TAGTAAATTAGCTATATGCTTA	-0.516

Each sequence was assayed against NUDT17 in the same assay as above. Conditions: shRNA.

Sequence	sensor-assay potency score (higher = more potent)
TTGTCCTCTGCCATGGTTGGGA	-0.492
TCTCTGTCCCATCCTCTGCGGC	-1.35
TTCCACTGCAAGGACAGAGGGT	-0.741
TTAGCAAGACAGTCTTGTCGCT	0.135
TAGCAAGACAGTCTTGTCGCTG	-0.0193
TGTTCCATTCTTCCTTTGCTGG	-1.04
TTTGGGTTTGGTTGGATCCGGG	-0.403
TTGAGGGCAAACTTGGTTCCAG	-0.0646
TAAGCTGCACTTTTACACGGTG	-0.247
TTCTCGAAGCCCTCCGTCCAGC	-1.17
ATACAGAACAATGTGATGGTAT	0.6
AGCAAGACAGTCTTGTCGCTGG	-0.353

Each sequence was assayed against NUDT18 in the same assay as above. Conditions: shRNA.

Sequence	sensor-assay potency score (higher = more potent)
TAGCTCTTGGGGCAGAATGAGA	-1.69
TGTCTCGGGCTCACAGTGCAGC	-1.13
ACTAACACCCACACTGTCTGGG	-0.0585
TTGCAGGTCTTCCTCCATCACC	-1.52
TTACTCAGCAACGTGCTCCTCC	0.514
AACTTTTGGGGGTTCATCCTGG	-0.225
ATCACTGTGATCTCGGCCCAGG	-0.975
